Assay outcomes (PubChem)
APE1 inh – blocks human APE1 abasic DNA cleavage; 0.35% of 350,000 active; Potency, µM (doses to about 65.8 µM), for the others: at the top dose activity change, negative = inhibition, usual class: inhibitors; recombinant APE1, TAMRA/BHQ-2 abasic DNA cleavage fluorescence;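 note: plate controls were vehicle for no effect and reference inhibitor for full effect; nearly all actives have a fitted effect of over 55% in size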
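Activity was derived from the fluorescence gain between first and third kinetic reads (60 s intervals, ex 525/em 598 nm) after 50 nM THF-abasic TAMRA/BHQ-2 duplex was added to 0.75 nM APE1 preincubated 15 min with compound.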
JMJD2E inh – blocks human JMJD2E demethylase activity | Potency, µM (top dose mostly 57.1 µM), for inactives: at the top dose activity change, negative = inhibition, usual class: inhibitors | B2RXH2 | 1.6% of 230,000 active | JMJD2E catalytic domain, FDH-coupled NADH fluorescence (FDH is formaldehyde dehydrogenase);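 note: 0% = wells with enzyme and -100% = buffer wells without enzyme; nearly all actives have a fitted effect of over 50% in size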
KAT2A inh – blocks human GCN5L2 histone acetyltransferase. AID 504327. GCN5L2 HAT assay, ThioGlo1 CoA-SH fluorescence. Q92830. 0.21% of 390,000 active. Potency, µM (series often up to 58.9 µM), inactives show top-dose activity change, negative = inhibition, most hits filed as inhibitors
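Compounds, pin-transferred from DMSO stocks, meet 20nM GCN5L2 for 15 min before the reaction begins with H3(1-25) peptide (75uM) and acetyl-CoA (70uM). Thiol-reactive ThioGlo1 reports CoA release over 20 min at room temperature.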
RECQ1 inh-1 – inhibitors of human RECQ1 DNA helicase. P46063. RECQ1 DNA unwinding, red fluorescence kinetic read. Potency, µM (doses to about 57.3 µM), inactives show at the highest dose activity, negative = inhibition, most hits filed as inhibitors. 0.54% of 240,000 active;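 note: plate controls were vehicle for no effect and no enzyme for full effect; nearly all actives have a fitted effect of over 30% in size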
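50 nM RECQ1T1 preincubated 15 min with compound in Tris pH 8.0 buffer with MgCl2, DTT, Tween-20 and 2.5 ug/ml poly(dI-dC); started with 200 nM TAMRA/BHQ-2 forked duplex and 2 mM ATP. Unwinding read as fluorescence (525/598 nm), two reads 2 h apart.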
BLM inh – Bloom syndrome helicase (human) inhibition | P54132 | recombinant BLM DNA unwinding, fluorescence dequenching | Potency, µM (titrated, usually from 56.1 µM), for the others: top-dose activity change, negative = inhibition, usual class: inhibitors | 0.2% of 350,000 active | AID 2528;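 note: plate controls were vehicle for no effect and no enzyme for full effect; nearly all actives have a fitted effect of over 35% in size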
TDP1 block – TDP1 (human) enzyme inhibition | Q9NUW8 | recombinant TDP1, AlphaScreen DNA substrate cleavage | Potency, µM (titrated, usually from 130 µM), without a hit: top-dose activity change, negative = inhibition, hits mostly inhibitors | 0.28% of 350,000 active | AID 485290; note: nearly all actives have a fitted effect of over 40% in size
Target sequence (Q9NUW8 whole entry, looked up): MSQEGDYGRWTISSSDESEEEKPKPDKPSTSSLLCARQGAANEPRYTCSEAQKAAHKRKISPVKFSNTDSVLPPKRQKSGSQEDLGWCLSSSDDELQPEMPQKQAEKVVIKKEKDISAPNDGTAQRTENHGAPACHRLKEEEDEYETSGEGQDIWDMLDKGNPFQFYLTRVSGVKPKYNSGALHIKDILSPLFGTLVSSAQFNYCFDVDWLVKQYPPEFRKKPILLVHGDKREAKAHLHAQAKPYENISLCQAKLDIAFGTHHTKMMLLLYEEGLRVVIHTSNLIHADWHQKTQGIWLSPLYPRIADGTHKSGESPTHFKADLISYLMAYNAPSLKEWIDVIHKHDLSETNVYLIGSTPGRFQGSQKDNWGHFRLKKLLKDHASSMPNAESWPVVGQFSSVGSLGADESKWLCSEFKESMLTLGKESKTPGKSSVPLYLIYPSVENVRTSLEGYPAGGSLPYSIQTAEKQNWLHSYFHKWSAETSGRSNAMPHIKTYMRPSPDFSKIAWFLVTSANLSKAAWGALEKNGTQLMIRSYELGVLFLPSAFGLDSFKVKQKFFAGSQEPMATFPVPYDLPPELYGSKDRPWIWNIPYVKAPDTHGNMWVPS
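Enzyme-compound mixtures sat 15 min at room temperature, followed by a 5 min reaction with 15 nM final substrate and 10 min with AlphaScreen beads. Recombinant human Tdp1 was used at 1 nM final.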
RECQ1 inh conf – confirmation of human RECQ1 helicase inhibitors; shares compounds with RECQ1 inh-1; RECQ1 helicase DNA unwinding, fluorescence; Potency, µM (top dose mostly 229 µM), without a hit: at the highest dose activity change, negative = inhibition, actives largely listed as inhibitors; 28% of 610 active; AID 2708; note: nearly all actives have a fitted effect of over 45% in size
RECQ1 ADP FP – displaces ADP in a fluorescence polarization counter-screen for RECQ1 hits; shares compounds with RECQ1 inh-1; ADP fluorescence polarization displacement counterscreen; Potency, µM (highest dose often 228 µM), for inactives: at the top dose activity change, negative = inhibition, usual class: inhibitors; 27% of 530 active; AID 2711; note: nearly all actives have a fitted effect of over 45% in size
RECQ1 inh-2 – blocks human RECQ1 DNA unwinding; recombinant RECQ1 DNA unwinding, red fluorescence; shares compounds with RECQ1 inh-1; AID 504841; Potency, µM (titrated, usually from 119 µM), for inactives: at the highest dose activity, negative = inhibition, actives largely listed as inhibitors; 15% of 1,100 active; note: nearly all actives have a fitted effect of over 50% in size
Numbers without * were called inactive; i = inactive; ? = inconclusive; . = not tested or not shown; [ ] = dose if it differs, or a comment. Shown is part of a subset that was picked to be rich in hits. Unless noted, calls come from the whole dose curve; as a rule, active = well fitted curve in the direction sought with a large enough effect; inconclusive = small, poorly fitted or top-dose-only effect, or another doubt; inactive = no such curve, though single readings can be large; an effect the other way counts as inactive or inconclusive. Unless noted, % is set by controls: 0 for no effect and ±100 for the full control effect; potency is the fitted concentration of half-maximal effect.

SMILES	APE1 inh	JMJD2E inh	KAT2A inh	RECQ1 inh-1	BLM inh	TDP1 block	RECQ1 inh-2	others
COc1cc2ccccc2cc1C(=O)NC(=S)Nc1cccc(C(=O)O)c1	?	?	-2%	?	?	.	25µM*
O=C1S/C(=C\C=C\c2ccco2)C(=O)N1c1ccccc1	28µM*	?	0%	?	-18%	3%	-29%
Cc1ccc(NS(=O)(=O)c2ccc3c(c2)N(C)CCO3)cc1C	.	.	.	.	.	5%	.
CCc1ccc(C2C(C#N)=C(N)SC(N)=C2C#N)cc1	0%	?	-10%	i	-10%	4%	.
C[C@H](N)C(=O)NCC(=O)N[C@H]1CSSC[C@@H](C(=O)O)NC(=O)[C@H](CO)NC(=O)[C@H]([C@@H](C)O)NC(=O)[C@H](Cc2ccccc2)NC(=O)[C@H]([C@@H](C)O)NC(=O)[C@H](CCCCN)NC(=O)[C@H](Cc2c[nH]c3ccccc23)NC(=O)[C@H](Cc2ccccc2)NC(=O)[C@H](Cc2ccccc2)NC(=O)[C@H](CC(N)=O)NC(=O)[C@H](CCCCN)NC1=O	.	.	49%	.	.	.	.
O=[N+]([O-])c1ccc(O)c(C=Nc2cccc3ccccc23)c1	-3%	.	-16%	.	-3%	5%	.
O=c1nc(/C=C/c2cccn2-c2ccc([N+](=O)[O-])cc2)cc(C(F)(F)F)[nH]1	0%	-1%	-27%	35µM*	-27%	7%	?
COC(=O)[C@H](Cc1ccccc1)NC(=O)O[C@@H]1C(=O)c2cc(OC)ccc2O[C@H]1c1cccc(OC)c1	-1%	?	.	-11%	3%	9%	.
COc1cccc(-c2nnc(SCC(=O)Nc3ccc4c(c3)OCCO4)n2Cc2ccco2)c1	14%	0%	-22%	i	-8%	9%	.
CN1c2ccccc2C(=O)N2CCc3c([nH]c4ccccc34)C21 (stereo unspecified)	9%	.	.	7%	4%	9%	.
Cc1cc(N2CCOCC2)ccc1/C=C1/SC(=O)NC1=O	2%	-11%	-18%	-7%	-7%	-1%	.
O=[S+]([O-])(/C=C/c1nc(Nc2cc(F)cc(F)c2)c2ncn(CC(F)F)c2n1)c1ccccc1	.	.	.	.	.	0%	.
O=C(O)c1cc(-c2ccc(/C=C3/SC(=S)N(Cc4ccccc4)C3=O)o2)ccc1Cl	?	5%	-11%	6.3µM*	-8%	.	.	RECQ1 inh conf=?
C/C(=N\NC(=O)CSCc1ccc([N+](=O)[O-])cc1)c1ccccc1	-5%	10%	-3%	-8%	-11%	7%	.
CC(C)CCC[C@@H](C)[C@@H]1CC[C@H]2C3=CC=C4CC(O)CC[C@]4(C)[C@H]3CC[C@@]21C (stereo partly specified)	-10%	.	-14%	-4%	-16%	13%	.
N#Cc1ccc(Oc2c(Cl)cncc2Cl)cc1	24%	.	-5%	.	-3%	.	.
CC(C)(C)OC(=O)Cc1nnc(-c2nc3ccccc3[nH]2)o1	.	.	.	.	.	-12%	.
CC(=O)Nc1ccc2c(c1)C(C)(C)C(C)N2C (stereo unspecified)	?	-6%	2%	35µM*	-8%	6%	79µM*
Cc1ccc(O)c(N=Cc2cc(Cc3ccccc3)cc([N+](=O)[O-])c2O)c1	-12%	28µM*	-1%	13µM*	-22%	11%	?	RECQ1 inh conf=56µM*;RECQ1 ADP FP=45µM*
Cc1ccc(C(=O)NCCn2c(N)c(C#N)c3nc4ccccc4nc32)cc1	-4%	?	?	-8%	-9%	8%	.
O=C1CCCC2=C1C(c1ccc(O)c(O)c1)c1c(ccc3ncccc13)N2 (stereo unspecified)	10µM*	25µM*	?	11µM*	-10%	.	?	RECQ1 inh conf=?;RECQ1 ADP FP=?
COC(=O)c1cc2c(-c3ccccc3)cc3ccccn3c-2c1C(=O)OC	-5%	-1%	-7%	?	-17%	10%	79µM*
O=C1c2ccccc2C(=O)c2c1ccc(C(=O)N1CCCCC1)c2NCCO	-5%	4%	-2%	-4%	-1%	7%	.
CCc1nnc(NC(=O)c2sc3nc4c(cc3c2N)CCCCCC4)s1	1%	?	-20%	?	-21%	50µM*	?
CCN1/C(=C/c2cc[n+](CCCS(=O)(=O)[O-])c3ccccc23)Sc2ccccc21	?	-12%	-9%	?	-12%	4%	56µM*
C/C(=N\NC(=O)Cc1csc(N2CCOCC2)n1)c1ccccc1	15%	4%	2%	i	1%	2%	.
CC1(C)CC(=O)C(N=Nc2cccc([N+](=O)[O-])c2)=C(O)C1	-3%	-7%	-3%	-2%	-2%	.	.
COc1ccc(-c2c(C3C4C=CCCC4(C)C(=O)N3Cc3ccccc3)ccc3ccccc23)cc1OC (stereo unspecified)	-9%	.	.	-1%	-9%	11%	.
